# How the values were obtained:
# [1] = biological target: T1, Inhibitor of nuclear factor kappa-B kinase subunit epsilon (Homo sapiens) (UniProt Q14164); conditions: at 1 µM;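 further: reported values are averaged percent inhibition figures against human IKKε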
# T1 sequence (whole entry): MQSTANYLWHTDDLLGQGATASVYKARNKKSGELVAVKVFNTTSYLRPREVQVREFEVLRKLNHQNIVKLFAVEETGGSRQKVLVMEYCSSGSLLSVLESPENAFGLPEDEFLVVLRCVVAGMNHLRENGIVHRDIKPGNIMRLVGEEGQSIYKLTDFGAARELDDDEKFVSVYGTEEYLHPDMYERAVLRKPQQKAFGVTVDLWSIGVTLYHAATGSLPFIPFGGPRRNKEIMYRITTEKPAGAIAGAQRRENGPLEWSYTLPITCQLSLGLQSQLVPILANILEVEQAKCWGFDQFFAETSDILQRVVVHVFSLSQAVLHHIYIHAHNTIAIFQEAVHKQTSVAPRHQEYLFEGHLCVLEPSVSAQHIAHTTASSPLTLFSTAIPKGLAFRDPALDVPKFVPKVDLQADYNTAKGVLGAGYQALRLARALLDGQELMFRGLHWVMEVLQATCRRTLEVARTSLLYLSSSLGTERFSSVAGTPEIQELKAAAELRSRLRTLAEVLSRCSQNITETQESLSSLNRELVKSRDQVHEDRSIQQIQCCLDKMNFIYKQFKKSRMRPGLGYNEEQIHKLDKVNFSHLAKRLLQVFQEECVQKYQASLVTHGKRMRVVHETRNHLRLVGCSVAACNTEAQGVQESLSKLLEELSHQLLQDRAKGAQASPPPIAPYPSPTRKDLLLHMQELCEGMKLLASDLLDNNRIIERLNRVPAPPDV
# [2] = biological target: T2, Serine/threonine-protein kinase Nek1 (Homo sapiens) (UniProt Q96PY6); conditions: at 0.1 µM
# T2 sequence (whole entry): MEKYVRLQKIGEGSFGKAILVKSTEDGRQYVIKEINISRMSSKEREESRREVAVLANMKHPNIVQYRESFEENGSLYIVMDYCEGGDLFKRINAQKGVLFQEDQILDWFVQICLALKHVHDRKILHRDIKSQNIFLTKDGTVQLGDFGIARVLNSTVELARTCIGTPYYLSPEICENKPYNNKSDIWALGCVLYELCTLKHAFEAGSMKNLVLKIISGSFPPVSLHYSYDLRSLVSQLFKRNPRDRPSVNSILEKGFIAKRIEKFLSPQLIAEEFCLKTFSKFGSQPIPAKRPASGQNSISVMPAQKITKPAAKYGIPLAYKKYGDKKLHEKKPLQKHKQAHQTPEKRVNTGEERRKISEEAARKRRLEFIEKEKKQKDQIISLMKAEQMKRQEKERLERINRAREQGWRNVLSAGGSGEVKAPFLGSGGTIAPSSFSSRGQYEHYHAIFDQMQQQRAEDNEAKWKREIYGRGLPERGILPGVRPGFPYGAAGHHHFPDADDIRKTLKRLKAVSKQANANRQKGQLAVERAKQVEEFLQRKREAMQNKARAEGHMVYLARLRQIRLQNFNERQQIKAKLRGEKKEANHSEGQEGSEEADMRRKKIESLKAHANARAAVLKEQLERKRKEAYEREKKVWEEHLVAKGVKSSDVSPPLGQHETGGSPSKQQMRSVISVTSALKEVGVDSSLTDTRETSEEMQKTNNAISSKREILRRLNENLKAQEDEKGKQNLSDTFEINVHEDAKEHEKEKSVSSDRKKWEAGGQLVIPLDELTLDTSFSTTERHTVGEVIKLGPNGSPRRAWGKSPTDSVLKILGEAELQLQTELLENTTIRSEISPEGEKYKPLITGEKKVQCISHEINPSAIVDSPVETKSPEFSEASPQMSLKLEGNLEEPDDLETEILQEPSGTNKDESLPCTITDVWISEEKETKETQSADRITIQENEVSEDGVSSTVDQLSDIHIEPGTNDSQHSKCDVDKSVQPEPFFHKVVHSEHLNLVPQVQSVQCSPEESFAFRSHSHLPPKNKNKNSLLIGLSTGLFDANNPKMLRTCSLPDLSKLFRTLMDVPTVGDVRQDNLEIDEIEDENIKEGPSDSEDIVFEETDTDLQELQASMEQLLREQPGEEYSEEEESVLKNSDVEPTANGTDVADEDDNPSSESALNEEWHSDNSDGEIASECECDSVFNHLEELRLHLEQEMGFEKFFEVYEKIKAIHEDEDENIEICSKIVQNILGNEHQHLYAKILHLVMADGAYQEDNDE
# [3] = biological target: T2, Serine/threonine-protein kinase Nek1 (Homo sapiens); conditions: at 1 µM
# [4] = biological target: T3, Serine/threonine-protein kinase Nek2 (Homo sapiens) (UniProt P51955); conditions: at 0.1 µM
# T3 sequence (whole entry): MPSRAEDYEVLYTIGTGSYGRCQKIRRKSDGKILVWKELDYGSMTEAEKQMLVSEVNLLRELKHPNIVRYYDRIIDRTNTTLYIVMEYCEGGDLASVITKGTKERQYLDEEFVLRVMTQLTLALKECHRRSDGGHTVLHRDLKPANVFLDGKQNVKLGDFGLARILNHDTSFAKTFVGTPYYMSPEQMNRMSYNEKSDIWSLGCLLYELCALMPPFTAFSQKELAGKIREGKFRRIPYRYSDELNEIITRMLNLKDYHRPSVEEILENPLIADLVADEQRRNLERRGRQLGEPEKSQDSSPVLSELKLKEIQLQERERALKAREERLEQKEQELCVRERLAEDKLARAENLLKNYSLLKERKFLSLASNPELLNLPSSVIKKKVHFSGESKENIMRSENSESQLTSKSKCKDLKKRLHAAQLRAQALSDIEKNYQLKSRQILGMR
# [5] = biological target: T3, Serine/threonine-protein kinase Nek2 (Homo sapiens); conditions: at 1 µM
# [6] = biological target: Serine/threonine-protein kinase Nek6 (Homo sapiens) (UniProt Q9HC98); conditions: at 0.1 µM
# [7] = biological target: Serine/threonine-protein kinase Nek6 (Homo sapiens) (UniProt Q9HC98); conditions: at 1 µM
# [8] = biological target: Serine/threonine-protein kinase Nek7 (Homo sapiens) (UniProt Q8TDX7); conditions: at 0.1 µM
# [9] = biological target: Serine/threonine-protein kinase Nek7 (Homo sapiens) (UniProt Q8TDX7); conditions: at 1 µM
# [10] = biological target: T4, Serine/threonine-protein kinase Nek9 (Homo sapiens) (UniProt Q8TD19); conditions: at 0.1 µM
# T4 sequence (whole entry): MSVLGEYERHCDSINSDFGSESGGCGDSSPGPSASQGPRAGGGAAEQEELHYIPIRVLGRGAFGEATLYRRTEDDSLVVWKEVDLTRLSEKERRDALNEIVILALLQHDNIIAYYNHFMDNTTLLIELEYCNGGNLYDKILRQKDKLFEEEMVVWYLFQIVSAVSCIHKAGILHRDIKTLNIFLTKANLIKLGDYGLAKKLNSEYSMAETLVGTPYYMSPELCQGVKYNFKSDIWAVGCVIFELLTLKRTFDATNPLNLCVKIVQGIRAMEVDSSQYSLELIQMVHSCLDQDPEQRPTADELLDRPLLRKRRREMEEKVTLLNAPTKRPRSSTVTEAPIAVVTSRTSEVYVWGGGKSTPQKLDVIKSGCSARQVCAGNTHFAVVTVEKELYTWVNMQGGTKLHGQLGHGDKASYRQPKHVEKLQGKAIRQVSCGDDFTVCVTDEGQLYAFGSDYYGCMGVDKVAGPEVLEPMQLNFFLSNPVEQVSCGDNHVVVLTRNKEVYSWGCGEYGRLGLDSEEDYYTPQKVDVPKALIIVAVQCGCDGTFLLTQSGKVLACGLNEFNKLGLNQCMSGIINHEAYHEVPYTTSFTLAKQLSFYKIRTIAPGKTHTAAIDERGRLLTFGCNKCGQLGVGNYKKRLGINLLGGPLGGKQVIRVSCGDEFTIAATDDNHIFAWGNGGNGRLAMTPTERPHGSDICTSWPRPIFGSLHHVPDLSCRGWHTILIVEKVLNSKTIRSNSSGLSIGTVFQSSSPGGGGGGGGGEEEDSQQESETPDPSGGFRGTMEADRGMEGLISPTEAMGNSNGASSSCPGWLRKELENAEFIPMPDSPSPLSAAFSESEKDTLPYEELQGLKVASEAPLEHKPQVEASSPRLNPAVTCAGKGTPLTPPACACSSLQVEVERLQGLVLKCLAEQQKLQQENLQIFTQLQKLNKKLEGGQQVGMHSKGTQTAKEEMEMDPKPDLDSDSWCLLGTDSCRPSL
# [11] = biological target: T4, Serine/threonine-protein kinase Nek9 (Homo sapiens); conditions: at 1 µM
# [12] = biological target: Serine/threonine-protein kinase PLK1 (Homo sapiens) (UniProt P53350); conditions: at 0.1 µM
# [13] = biological target: Serine/threonine-protein kinase PLK1 (Homo sapiens) (UniProt P53350); conditions: at 1 µM
# [14] = biological target: T5, Dual specificity protein kinase TTK (Homo sapiens) (UniProt P33981); conditions: at 0.1 µM
# T5 sequence (whole entry): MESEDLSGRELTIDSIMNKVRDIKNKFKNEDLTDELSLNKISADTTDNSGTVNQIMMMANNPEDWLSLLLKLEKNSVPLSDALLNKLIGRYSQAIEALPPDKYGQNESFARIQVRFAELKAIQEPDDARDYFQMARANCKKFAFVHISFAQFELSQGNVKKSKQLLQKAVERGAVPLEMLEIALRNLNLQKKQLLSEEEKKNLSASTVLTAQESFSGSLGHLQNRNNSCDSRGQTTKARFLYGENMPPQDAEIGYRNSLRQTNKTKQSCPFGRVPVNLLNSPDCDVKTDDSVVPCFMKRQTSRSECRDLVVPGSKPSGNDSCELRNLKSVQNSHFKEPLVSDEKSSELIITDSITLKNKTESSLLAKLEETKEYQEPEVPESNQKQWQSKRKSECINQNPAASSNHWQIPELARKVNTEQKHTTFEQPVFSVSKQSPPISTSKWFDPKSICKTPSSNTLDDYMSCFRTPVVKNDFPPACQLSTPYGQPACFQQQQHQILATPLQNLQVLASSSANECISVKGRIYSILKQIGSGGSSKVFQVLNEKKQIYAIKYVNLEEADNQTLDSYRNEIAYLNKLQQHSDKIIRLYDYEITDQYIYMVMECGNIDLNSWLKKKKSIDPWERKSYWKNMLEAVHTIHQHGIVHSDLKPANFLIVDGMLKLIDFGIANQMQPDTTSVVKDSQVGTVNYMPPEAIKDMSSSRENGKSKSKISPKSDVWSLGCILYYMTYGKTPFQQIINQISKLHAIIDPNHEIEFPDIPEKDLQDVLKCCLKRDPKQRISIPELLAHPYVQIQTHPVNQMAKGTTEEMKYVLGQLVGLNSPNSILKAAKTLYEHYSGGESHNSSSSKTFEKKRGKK
# [15] = tested on: T6, Receptor-type tyrosine-protein kinase FLT3 (Homo sapiens), P36888 [D835Y]; conditions: at 1 µM
# T6 sequence (whole entry): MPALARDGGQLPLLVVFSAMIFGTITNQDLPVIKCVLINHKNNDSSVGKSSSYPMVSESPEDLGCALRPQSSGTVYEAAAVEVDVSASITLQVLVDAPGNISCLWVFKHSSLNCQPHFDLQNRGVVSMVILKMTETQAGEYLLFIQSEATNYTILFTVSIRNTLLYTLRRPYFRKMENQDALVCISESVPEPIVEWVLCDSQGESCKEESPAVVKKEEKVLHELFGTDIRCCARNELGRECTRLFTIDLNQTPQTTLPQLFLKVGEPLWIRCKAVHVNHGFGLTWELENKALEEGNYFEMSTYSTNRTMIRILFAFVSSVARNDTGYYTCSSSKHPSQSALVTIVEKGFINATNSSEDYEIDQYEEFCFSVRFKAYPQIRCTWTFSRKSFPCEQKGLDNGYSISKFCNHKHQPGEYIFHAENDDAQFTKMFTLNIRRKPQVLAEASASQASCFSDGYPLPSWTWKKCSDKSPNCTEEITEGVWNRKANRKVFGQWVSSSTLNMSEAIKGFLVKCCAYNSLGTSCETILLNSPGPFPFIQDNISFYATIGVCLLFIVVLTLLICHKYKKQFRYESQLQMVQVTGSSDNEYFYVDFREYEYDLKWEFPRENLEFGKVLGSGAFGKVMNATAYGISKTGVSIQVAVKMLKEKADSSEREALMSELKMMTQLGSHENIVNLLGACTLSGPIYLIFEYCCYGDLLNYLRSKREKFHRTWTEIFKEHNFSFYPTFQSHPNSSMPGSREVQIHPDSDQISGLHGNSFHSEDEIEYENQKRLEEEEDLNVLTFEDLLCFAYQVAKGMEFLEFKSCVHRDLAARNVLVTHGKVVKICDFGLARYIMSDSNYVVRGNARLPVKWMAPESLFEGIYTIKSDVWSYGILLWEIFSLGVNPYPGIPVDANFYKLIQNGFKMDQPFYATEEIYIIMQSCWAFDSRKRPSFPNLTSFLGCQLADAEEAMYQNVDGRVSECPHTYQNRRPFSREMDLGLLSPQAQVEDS
# [16] = biological target: Vascular endothelial growth factor receptor 3 (Homo sapiens) (UniProt P35916); conditions: at 0.1 µM
# [17] = biological target: Vascular endothelial growth factor receptor 3 (Homo sapiens) (UniProt P35916); conditions: at 1 µM
# [18] = biological target: Macrophage colony-stimulating factor 1 receptor (Homo sapiens) (UniProt P07333); conditions: at 0.1 µM
# [19] = biological target: Macrophage colony-stimulating factor 1 receptor (Homo sapiens) (UniProt P07333); conditions: at 1 µM
# [20] = biological target: Tyrosine-protein kinase Fyn (Homo sapiens) (UniProt P06241); conditions: at 0.1 µM
# Sequence of Tyrosine-protein kinase Fyn (Homo sapiens) (P06241 2-537 limits assumed): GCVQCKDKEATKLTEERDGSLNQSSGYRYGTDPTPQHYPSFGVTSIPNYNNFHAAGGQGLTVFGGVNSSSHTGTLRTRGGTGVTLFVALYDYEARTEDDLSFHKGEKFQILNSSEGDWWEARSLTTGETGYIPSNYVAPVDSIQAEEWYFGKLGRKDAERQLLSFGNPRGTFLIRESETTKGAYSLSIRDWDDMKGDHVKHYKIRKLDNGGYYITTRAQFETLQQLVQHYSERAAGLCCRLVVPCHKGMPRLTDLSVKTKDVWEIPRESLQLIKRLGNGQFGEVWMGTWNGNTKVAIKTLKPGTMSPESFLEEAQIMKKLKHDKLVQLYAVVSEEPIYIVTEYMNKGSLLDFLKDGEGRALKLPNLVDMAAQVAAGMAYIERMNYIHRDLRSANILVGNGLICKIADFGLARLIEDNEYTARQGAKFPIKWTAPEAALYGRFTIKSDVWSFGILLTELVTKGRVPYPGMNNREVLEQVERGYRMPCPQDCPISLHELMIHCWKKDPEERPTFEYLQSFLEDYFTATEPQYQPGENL
# Sequence of Vascular endothelial growth factor receptor 3 (Homo sapiens) (P35916 whole entry): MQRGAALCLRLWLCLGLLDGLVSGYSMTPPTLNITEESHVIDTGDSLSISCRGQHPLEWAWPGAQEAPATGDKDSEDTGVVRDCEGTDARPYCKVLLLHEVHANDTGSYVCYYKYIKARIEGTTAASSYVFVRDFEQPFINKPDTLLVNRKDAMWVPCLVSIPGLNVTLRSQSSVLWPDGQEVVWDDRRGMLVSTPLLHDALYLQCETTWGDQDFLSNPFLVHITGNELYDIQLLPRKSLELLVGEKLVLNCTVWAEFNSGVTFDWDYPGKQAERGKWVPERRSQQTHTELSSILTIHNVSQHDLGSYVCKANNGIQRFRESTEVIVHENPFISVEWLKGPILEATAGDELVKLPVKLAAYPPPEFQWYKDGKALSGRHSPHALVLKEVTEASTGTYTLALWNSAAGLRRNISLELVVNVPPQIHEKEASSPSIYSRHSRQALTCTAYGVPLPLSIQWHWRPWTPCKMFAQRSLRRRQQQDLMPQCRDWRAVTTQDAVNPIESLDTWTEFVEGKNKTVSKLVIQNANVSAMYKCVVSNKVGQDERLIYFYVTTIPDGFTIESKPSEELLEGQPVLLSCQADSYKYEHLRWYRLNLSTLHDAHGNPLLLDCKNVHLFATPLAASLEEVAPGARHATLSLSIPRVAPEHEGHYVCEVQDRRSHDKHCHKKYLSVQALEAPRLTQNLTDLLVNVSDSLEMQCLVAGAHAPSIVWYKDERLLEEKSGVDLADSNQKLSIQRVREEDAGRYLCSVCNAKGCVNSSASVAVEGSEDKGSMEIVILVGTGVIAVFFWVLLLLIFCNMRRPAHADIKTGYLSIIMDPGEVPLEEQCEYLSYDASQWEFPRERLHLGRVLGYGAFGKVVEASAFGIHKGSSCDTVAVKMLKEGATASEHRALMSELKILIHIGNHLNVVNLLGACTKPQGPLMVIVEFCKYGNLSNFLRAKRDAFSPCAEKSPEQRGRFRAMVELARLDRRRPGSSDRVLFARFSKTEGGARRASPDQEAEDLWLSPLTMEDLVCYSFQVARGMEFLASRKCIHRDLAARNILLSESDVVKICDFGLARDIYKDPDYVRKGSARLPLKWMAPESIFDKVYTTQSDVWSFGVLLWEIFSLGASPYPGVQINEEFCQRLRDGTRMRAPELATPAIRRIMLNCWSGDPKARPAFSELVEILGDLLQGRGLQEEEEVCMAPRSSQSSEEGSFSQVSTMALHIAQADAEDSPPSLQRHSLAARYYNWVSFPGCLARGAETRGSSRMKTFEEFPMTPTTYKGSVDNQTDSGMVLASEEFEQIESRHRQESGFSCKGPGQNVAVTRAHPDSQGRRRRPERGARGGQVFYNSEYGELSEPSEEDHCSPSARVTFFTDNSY
# Sequence of Serine/threonine-protein kinase Nek7 (Homo sapiens) (Q8TDX7 whole entry, looked up): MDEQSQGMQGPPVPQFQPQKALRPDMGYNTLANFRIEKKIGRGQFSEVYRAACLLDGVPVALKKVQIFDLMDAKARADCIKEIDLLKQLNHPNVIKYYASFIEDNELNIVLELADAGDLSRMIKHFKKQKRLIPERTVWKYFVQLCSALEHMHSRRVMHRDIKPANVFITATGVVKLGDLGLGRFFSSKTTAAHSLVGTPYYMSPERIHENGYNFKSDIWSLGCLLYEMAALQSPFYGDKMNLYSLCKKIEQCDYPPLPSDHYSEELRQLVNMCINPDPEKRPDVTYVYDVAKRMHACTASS
# Sequence of Serine/threonine-protein kinase Nek6 (Homo sapiens) (Q9HC98 whole entry): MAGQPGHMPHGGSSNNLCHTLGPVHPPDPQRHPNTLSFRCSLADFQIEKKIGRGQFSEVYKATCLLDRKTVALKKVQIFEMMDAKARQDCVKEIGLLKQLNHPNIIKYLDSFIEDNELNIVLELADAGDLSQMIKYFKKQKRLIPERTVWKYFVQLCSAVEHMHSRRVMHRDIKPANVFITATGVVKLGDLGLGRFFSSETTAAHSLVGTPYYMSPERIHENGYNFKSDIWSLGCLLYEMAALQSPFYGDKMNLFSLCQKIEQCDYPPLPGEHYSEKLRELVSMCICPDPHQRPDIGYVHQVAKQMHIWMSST
# Sequence of Macrophage colony-stimulating factor 1 receptor (Homo sapiens) (P07333 whole entry): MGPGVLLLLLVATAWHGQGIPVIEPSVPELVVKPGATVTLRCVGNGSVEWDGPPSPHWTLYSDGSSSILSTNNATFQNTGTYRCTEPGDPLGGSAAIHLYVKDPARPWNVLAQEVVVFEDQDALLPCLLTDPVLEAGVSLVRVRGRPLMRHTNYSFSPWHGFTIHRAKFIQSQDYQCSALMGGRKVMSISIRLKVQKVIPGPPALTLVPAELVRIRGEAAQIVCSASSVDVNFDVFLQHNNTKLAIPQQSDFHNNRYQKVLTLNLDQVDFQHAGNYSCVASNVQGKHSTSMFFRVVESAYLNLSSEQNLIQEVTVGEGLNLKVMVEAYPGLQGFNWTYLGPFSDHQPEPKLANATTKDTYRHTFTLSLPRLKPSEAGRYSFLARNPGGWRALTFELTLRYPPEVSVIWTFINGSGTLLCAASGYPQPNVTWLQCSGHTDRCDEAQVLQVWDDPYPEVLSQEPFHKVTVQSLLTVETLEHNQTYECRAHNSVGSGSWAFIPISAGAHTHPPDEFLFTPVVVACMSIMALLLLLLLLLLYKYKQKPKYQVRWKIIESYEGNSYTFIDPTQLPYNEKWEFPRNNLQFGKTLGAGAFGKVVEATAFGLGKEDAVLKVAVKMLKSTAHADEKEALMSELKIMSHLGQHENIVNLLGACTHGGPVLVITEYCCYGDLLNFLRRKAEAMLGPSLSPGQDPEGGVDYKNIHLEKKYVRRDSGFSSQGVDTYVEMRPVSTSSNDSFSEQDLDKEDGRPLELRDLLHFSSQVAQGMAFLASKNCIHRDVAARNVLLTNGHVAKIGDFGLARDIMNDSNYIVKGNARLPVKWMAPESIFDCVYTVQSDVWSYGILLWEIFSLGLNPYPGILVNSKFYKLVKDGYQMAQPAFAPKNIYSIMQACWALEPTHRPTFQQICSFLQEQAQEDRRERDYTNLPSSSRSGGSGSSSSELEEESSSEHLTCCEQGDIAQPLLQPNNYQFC
# Sequence of Serine/threonine-protein kinase PLK1 (Homo sapiens) (P53350 whole entry): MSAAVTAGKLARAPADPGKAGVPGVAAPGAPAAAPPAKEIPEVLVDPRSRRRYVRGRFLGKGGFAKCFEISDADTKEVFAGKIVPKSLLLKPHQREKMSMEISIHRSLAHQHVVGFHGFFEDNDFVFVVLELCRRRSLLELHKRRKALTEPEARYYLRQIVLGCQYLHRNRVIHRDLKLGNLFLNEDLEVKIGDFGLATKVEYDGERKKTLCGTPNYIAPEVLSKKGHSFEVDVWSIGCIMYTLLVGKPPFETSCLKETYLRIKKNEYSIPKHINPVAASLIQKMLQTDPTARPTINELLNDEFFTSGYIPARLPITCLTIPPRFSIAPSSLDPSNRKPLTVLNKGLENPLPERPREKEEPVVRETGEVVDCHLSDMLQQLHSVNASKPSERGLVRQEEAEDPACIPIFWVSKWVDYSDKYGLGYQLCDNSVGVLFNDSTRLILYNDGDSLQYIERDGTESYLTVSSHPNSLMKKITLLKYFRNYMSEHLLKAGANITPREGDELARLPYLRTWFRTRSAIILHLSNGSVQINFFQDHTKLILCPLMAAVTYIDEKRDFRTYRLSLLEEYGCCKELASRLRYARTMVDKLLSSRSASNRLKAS
SMILES,inhibition [1],inhibition [2],inhibition [3],inhibition [4],inhibition [5],inhibition [6],inhibition [7],inhibition [8],inhibition [9],inhibition [10],inhibition [11],inhibition [12],inhibition [13],inhibition [14],inhibition [15],inhibition [16],inhibition [17],inhibition [18],inhibition [19],inhibition [20]
FC(F)(F)c1cccc(Nc2nccc(-c3cnn4nc(-c5ccccc5)ccc34)n2)c1,5.2%,2.32%,2.59%,1.73%,4.5%,-0.41%,-0.37%,2.4%,1.88%,8.12%,8.66%,2.06%,-0.34%,3.1%,26.7%,-0.18%,6.91%,-2.73%,16.4%,0.72%
Fc1ccc(-c2ncn(C3CCNCC3)c2-c2ccnc(Oc3ccc(Oc4ccccc4)cc3)n2)cc1,6.34%,1.09%,1.58%,5.87%,3.38%,-2.46%,2.86%,3.94%,9.34%,4.61%,4.8%,4.45%,6.8%,6.67%,-1.89%,3.28%,1.1%,2.27%,3.02%,2.65%
O=C(Nc1n[nH]c2cc(-c3cc(F)ccc3F)ccc12)C1CC1,6.78%,1.23%,0.65%,3.53%,2.03%,1.92%,-0.92%,6.28%,3.5%,11.6%,10.9%,4.33%,3.61%,8.84%,-2.14%,0.33%,1.03%,-1.77%,2.78%,2.47%

# Reference: ChEMBL document CHEMBL1961873, “Compounds: GSK PKIS; Assays: Nanosyn kinase panel” (2012)
